The record followed here is PubChem BioAssay.

Inconclusive results are not listed. Calls of active or inactive are those of the source.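 The calls were made as follows, unless noted: active = viability loss from added drug above about 55%, and viability with drug at most 40%, in both replicates (limit read from the data, passing the limit was not always enough); inconclusive = both conditions met in only one replicate; inactive = neither replicate meets both conditions.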

The nature of test [1]: Her2 expression decrease, cell viability multiplex – SKBR3 breast tumor cells, AlphaScreen, ATP viability, primary screen (AID 461;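 active = Her2 level under about 52% in both replicate screens, with viability over 70% of control, limit read from the data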;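 as to Her2 level: lower value means less Her2 protein in the cells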;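 as to viability: percent of carrier control wells set as 100% viability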). The note with it: SKBR3 Her2 protein level, 18-24 h, measured here: SKBR3 viability, ATP luminescence, at 10 µM. (In general: In Alpha technology, singlet oxygen from a donor bead excites a nearby acceptor bead.)
Test [2] concerns the target Receptor tyrosine-protein kinase erbB-2 (Homo sapiens) (UniProt P04626). Described as above. The note with it: 18-24 h, at 10 µM, stronger effect = lower value.
A short description of test [3]: reduced viability of SK-BR-3 breast cancer cells – cell-based, 24 h, human, pilot screen (AID 572;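 active = viability at or below 10% of carrier control in both of two separate runs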;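 also: compound exposure lasted between 18 and 24 h rather than exactly 24 h; 100% = carrier-treated control wells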). The note with it: SK-BR-3 viability, CellTiter-Glo luminescence, at 10 µM, stronger effect = lower value. (In general: Cellular ATP, detected with luciferase, serves as a proxy for viable cell number.)
Test [4] can be described thus: HUVEC growth inhibition – cell-based, human, primary screen (AID 575;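 active = viability at or below 30% in both replicate assays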;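 also: 100% = median of untreated cell wells with 0.1% DMSO on each plate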). The note with it: HUVEC proliferation, CellTiter-Glo luminescence, 72 h; at 10 µM; stronger effect = lower value.
Test [5] is described as follows: H69AR cell proliferation blockers – human, duplicate replicates, primary screen (AID 580;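 active = viability at or under a set limit in both replicates, limit being median viability minus 3 SD, cut at about 48% in these data, passing the limit was not always enough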;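 also: 100% = mean luminescence of untreated wells and 0% = no signal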). Particulars: H69AR lung tumor cells viability, ATP luminescence, 72 h; at 10 µM; stronger effect = lower value.
The nature of test [6]: MRP1 drug-resistance reversers in H69AR cells – cell-based, doxorubicin co-treatment, pilot screen (AID 601). The note with it: CellTiter-Glo, 72 h, at 10 µM; for differential viability (reversal): stronger effect = higher value.
A short description of test [7]: yeast transport mutant growth inhibition pilot in 384-well plates, post-Golgi transport modulator project (AID 636; in the data active = inhibition above about 31%). Particulars: absorbance 615 nm, about 18 h, stronger effect = higher value.
The nature of test [8]: growth suppression of yeast trafficking mutant, preliminary HTS, modulators of trafficking downstream of Golgi apparatus project, 1536-format plate, OD 615 nm (AID 637; in the data active = inhibition above about 30%). The note with it: yeast transport mutant growth, absorbance 615 nm, 18 h; stronger effect = higher value.
Test [9] in a line: S. cerevisiae growth inhibition in permissive medium (OD615), pilot counter-assay for S. cerevisiae lifespan shortening project, permissive growth control (AID 705;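 active = growth inhibition above 25% in both replicates, a cutoff set 3 SD above the mean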). The note with it: OD615, 24 h, at 10 µM, stronger effect = higher value.
Test [10] is described as follows: S. cerevisiae growth inhibition in restrictive medium, OD615, pilot screen, restrictive growth control, yeast lifespan reduction project (AID 706;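 active = growth inhibition above a set limit, 3 SD over mean compound inhibition, in both replicates, cut at about 43% in these data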;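 also: modified DeaD lifespan yeast strain shifted to restrictive glucose medium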). Particulars: OD615, 48 h, at 10 µM, stronger effect = higher value.
Test [11] is described as follows: doxorubicin toxicity protection in MRP-1 cells – H69AR cells, CellTiter-Glo, duplicate, MRP-1 activator project, pilot screen (AID 807;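 active = viability increase at or above a cutoff of the median across tested compounds plus 3 SD, cut at about 8.5% in these data, passing the limit was not always enough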;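 also: compound pretreatment 18-22 h then 72 h combined with doxorubicin; 0% = doxorubicin alone and 100% = vehicle without doxorubicin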). The note with it: H69AR viability with doxorubicin, CellTiter-Glo luminescence; at 10 µM; stronger effect = higher value.
Test [12] in a line: viability of HCT116 without oncogenic beta-catenin – human colon tumor cells, pilot screen (AID 823;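 active = cell viability at or below a set limit in both duplicate runs, the limit being the all-compound median minus 4 SD, cut at about 23% in these data, passing the limit was not always enough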;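 also: 0% = wells killed by 20 µM Hyamine and 100% = untreated DMSO cell wells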). Particulars: HCT116 beta-catenin knockout viability, CellTiter-Glo, 60 h; at 10 µM; stronger effect = lower value.
Test [13] in a line: viability of PTEN-null HCT116 cells – cell-based, HCT116 clonal line, CellTiter-Glo, pilot screen (AID 824;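 active = viability at or below 27.92% in each of two runs, the all-compound median minus 4 SD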;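 also: 0% = 20 µM Hyamine control and 100% = vehicle cell control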). Particulars: HCT116 PTEN-deleted viability, 60 h, at 10 µM, stronger effect = lower value.
Test [14] can be described thus: RAM pathway blockade in budding yeast – dse1pr::URA3 reporter, 5-FOA selection, pilot screen (AID 869;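 active = inhibition over a set limit, the all-compound mean plus 3 SD, in both replicate runs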;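 also: 0% = DMSO wells with no growth and 100% = 10 µM 1-NA-PP1 with full growth; RAM network block rescues cells from 5-FOA so hits raise OD615 growth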). Particulars: S. cerevisiae dse1pr::URA3 5-FOA growth, OD615, 2 d; at 10 µM; stronger effect = higher value; strain carries analog-sensitive mutant Cbk1 kinase.
Test [15] in a line: RAM signaling pathway blockade in yeast – S. cerevisiae, Pdr1DBD-CYC8 efflux-inhibited sensitized strain, primary screen (AID 1298;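 active = RAM network inhibition above 8.4% in each of two replicates, 3 SD over the compound average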;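 also: 0% = DMSO untreated cells without growth and 100% = 10 µM 1-NA-PP1 full growth; higher means more yeast growth rescued from 5-FOA killing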). The note with it: S. cerevisiae cbk1-as DSE1-URA3 strain, 5-FOA growth OD615, 2 d; at 50 µM; stronger effect = higher value.
Where [16] appears, read: H69AR cells + 2 uM doxorubicin, measured here: viability with 2 uM doxorubicin, stronger effect = lower value.
[17] abbreviates: H69AR cells, compound alone cytotoxicity.

Receptor tyrosine-protein kinase erbB-2 (Homo sapiens), sequence (P04626 whole entry, looked up): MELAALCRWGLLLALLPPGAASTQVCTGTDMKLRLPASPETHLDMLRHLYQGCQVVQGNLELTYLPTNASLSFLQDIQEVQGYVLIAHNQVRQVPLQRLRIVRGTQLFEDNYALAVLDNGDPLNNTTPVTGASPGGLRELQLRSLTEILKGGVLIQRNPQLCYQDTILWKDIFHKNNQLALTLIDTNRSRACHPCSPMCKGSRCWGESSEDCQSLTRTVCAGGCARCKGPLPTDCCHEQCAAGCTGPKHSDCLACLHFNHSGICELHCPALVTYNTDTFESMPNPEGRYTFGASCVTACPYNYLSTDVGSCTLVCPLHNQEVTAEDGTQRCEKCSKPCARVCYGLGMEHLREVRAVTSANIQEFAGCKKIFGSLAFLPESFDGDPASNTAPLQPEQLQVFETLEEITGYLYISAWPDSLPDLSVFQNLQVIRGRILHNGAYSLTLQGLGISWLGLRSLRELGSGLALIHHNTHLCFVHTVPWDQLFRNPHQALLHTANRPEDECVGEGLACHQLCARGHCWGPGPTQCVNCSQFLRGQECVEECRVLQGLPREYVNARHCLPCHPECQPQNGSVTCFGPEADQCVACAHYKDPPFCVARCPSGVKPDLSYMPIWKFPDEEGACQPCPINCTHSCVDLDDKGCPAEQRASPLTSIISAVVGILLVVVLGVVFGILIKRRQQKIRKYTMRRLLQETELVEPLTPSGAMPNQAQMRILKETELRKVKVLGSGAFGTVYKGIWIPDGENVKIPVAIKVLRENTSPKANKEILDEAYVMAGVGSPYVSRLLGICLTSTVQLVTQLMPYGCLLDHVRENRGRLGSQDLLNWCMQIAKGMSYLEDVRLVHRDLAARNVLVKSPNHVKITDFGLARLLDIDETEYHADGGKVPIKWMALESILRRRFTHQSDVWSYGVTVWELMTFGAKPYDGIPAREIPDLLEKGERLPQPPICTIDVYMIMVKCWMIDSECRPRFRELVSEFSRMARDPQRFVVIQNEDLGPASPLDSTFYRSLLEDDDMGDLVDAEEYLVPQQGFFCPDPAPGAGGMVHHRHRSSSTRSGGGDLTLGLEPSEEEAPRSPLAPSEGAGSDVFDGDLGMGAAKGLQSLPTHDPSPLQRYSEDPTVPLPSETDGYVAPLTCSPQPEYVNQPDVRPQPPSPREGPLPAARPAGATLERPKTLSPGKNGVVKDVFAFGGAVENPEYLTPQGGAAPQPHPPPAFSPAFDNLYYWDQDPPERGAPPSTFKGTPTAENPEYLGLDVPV

As for `C=CCSc1nc(N)c2c(C)c(C)sc2n1`, the viability was 98.5% in test [1]; 98.5% (inactive) in test [3]; 86.5% (inactive) in test [4]; 88% (inactive) in [5]; 83.5% in test [6] (setting [16]); 88% in [6] (setting [17]). The results for the viability in [12] and in test [13] were 95.3% (inactive) and 92.4% (inactive), respectively. The Her2 level in [2] was 70.5% (inactive). In addition, the differential viability (reversal) in test [6] (H69AR cells + 2 uM doxorubicin) was 4.54% (inactive). Moreover, the inhibition is -0.52% (inactive) in test [7], -8.33% (inactive) in test [8] and 0.34% (inactive) in test [14]. Also, the growth inhibition in [9] is -10.6% (inactive); in test [10], -14% (inactive). In test [11], the viability increase was -3.58% (inactive). The RAM network inhibition in test [15] was 8.79% (inactive).

With `CCOC(=O)N1CCN(C(=O)CSc2nnc(-c3cccc(Cl)c3)o2)CC1`, the viability is 82.5% in test [1]; 82.5% (inactive) in test [3]; 86.1% (inactive) in test [4]; 93.9% (inactive) in test [5]; 86.4% in test [6] (setting [16]); 93.9% in [6] (setting [17]). Further, the values for the viability in test [12] and in test [13] were 105% (inactive) and 100% (inactive), respectively. Further, the Her2 level in test [2] was 96.5% (inactive). Moreover, the differential viability (reversal) in [6] (H69AR cells + 2 uM doxorubicin) was 7.46% (inactive). The inhibition in test [7] is 0.13% (inactive); in test [8], -2.95% (inactive); in [14] it was 2.61% (inactive). Further, the figures for the growth inhibition in test [9] and in test [10] were -6.25% (inactive) and -10.5% (inactive), respectively. Further, the viability increase in test [11] is -0.22% (inactive). Further, in test [15], the RAM network inhibition was 2.71% (inactive).

With `CCC(C)NC(=O)CS(=O)(=O)Cc1nc(-c2cccc(OC)c2)oc1C` (stereo not drawn), the viability in test [1] was 80.5%; in test [3], 80.5% (inactive); in test [4], 97.6% (inactive); in test [5], 91.4% (inactive); in test [6] (setting [16]), 100%; in [6] (setting [17]), 91.4%. Further, the figures for the viability in test [12] and in [13] were 91.9% (inactive) and 93.5% (inactive), respectively. In addition, the Her2 level in test [2] is 98% (inactive). Besides, the differential viability (reversal) in test [6] (H69AR cells + 2 uM doxorubicin) is -8.61% (inactive). Further, the inhibition was -2% (inactive) in [7], -0.66% (inactive) in test [8] and 0.02% (inactive) in [14]. In addition, the growth inhibition in [9] was 3.02% (inactive); in test [10], 9.5% (inactive). Besides, in test [11], the viability increase was 0.02% (inactive). Moreover, the RAM network inhibition in test [15] is 3.92% (inactive).

Take `CCOC(=O)C1CCN(Cc2ccc(F)c(Br)c2)CC1`: the viability in [1] was 122%; in [3], 122% (inactive); in [4], 106% (inactive); in [5], 85.5% (inactive); in test [6] (setting [16]), 92.8%; in test [6] (setting [17]), 85.5%. Further, the viability in [12] was 90.4% (inactive); in test [13], 91.9% (inactive). Besides, the Her2 level in test [2] was 118% (inactive). In addition, in test [6] (H69AR cells + 2 uM doxorubicin), the differential viability (reversal) was -7.29% (inactive). The inhibition is -1.17% (inactive) in test [7], 9.5% (inactive) in [8] and 2.35% (inactive) in test [14]. Further, the growth inhibition was -3.72% (inactive) in test [9] and -1.05% (inactive) in test [10]. Moreover, the viability increase in [11] was -2.69% (inactive). The RAM network inhibition in test [15] is -0.36% (inactive).

The term viability denotes a read-out of living cells in per cent, often relative to untreated cells. A word on the inhibition: it is the change of the read-out against control, counted positive when it falls.
